In PubChem BioAssay AID588405 (Sanford-Burnham Center for Chemical Genomics, 2011):
In all, about 360,000 compounds went through this assay and about 6,200 (1.7%) were called active. The sample holds actives, similar compounds and a random draw of the others, so the mix is not that of the screen.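 How the source made its calls: active means inhibition of at least 50% at 20 µM; inactive means the rest.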

Assay: inhibition of PEG-3 promoter activity – cell-based, HeLa, luciferase luminescence, primary screen (AID 588405)
Conditions: HeLa PEG-Prom luciferase reporter, overnight, at 20 µM, hits give high values

SMILES | inhibition
CCCNC(=O)C1(C)CCN1C(=O)Cc1ccc(-c2ccccc2)cc1 (centres undefined) | -9.6% (inactive)
Cc1ccc(-n2c(-c3ccc(Cl)cc3)n[nH]c2=S)cc1 | 17.7% (inactive)
Cc1ccc(C)c(OCCC(=O)Nc2cccc(S(=O)(=O)N3CCCC3)c2)c1 | 21.3% (inactive)
COc1ccc(S(=O)(=O)N2CCCCC2c2cc(C(=O)NCc3ccc(F)cc3)no2)cc1 (centres undefined) | 15.3% (inactive)
CCN(CC)CCCNC(=O)c1ccc2c(=O)n(Cc3ccc4c(c3)OCO4)c(=S)[nH]c2c1 | 56.1% (active)
COc1ccccc1C(=O)NN1C(=O)C2C3C=CC(O3)C2C1=O (centres undefined) | 17.5% (inactive)
CCCCc1nc2ccc(F)cc2cc1C | 6.65% (inactive)
Cc1cc(C(C)(C)C)cc(C)c1N | 6.32% (inactive)
Fc1ccccc1COc1ccccc1CNCc1ccncc1 | 18.9% (inactive)
Cc1cccc(-c2cnc(C(O)c3cc(C)cc(C)c3)[nH]2)c1 (centres undefined) | 15.8% (inactive)
COc1ccc(N(C)C(=O)CCS(=O)(=O)c2cccc3nsnc23)cc1 | -4.4% (inactive)
COc1cccc(CN(C)C(=O)CC[C@H]2O[C@@H](n3cnc4c(NC(=O)c5ccccc5)ncnc43)[C@H](O)[C@@H]2O)c1 | 4.1% (inactive)
O=C(COC(=O)c1ccc(F)cc1F)Nc1ncccn1 | 22.2% (inactive)
Cc1ccc(NC(=S)N(CCCN2CCCC2)Cc2cccn2Cc2ccc(Cl)cc2)cc1 | 83.4% (active)
CC(Sc1nnc(C2CC2)n1C1CC1)C(=O)Nc1ccc(C(N)=O)cc1 (centres undefined) | 0.86% (inactive)
CCOc1ccc(CCN2C(=S)N([C@@H](CC(C)C)CN3CCC[C@@H]3CN3C(=S)NC[C@@H]3Cc3ccc(O)cc3)C[C@@H]2Cc2ccc(O)cc2)cc1 | 14.3% (inactive)
Nc1ccccc1SC(C[N+](=O)[O-])c1ccccc1 (centres undefined) | 63.5% (active)
O=C(COc1ccc2ccccc2c1)N1CCN(C(=O)c2cccs2)CC1 | 3.04% (inactive)
Cc1cc(Br)cn2c(Cc3ccccc3C(F)(F)F)c(C3CCCCC3)nc12 | 5.05% (inactive)
COc1ccc(OC)c(C(=O)NC(CC(N)=O)c2ccc(N3CCC(N4CCCCC4)CC3)c([N+](=O)[O-])c2)c1 (centres undefined) | 0.66% (inactive)
O=C(c1snnc1-c1ccccc1)N1CCOCC1 | 11.7% (inactive)
CCOc1ccc(Cl)cc1-c1cc(C(=O)NCc2cccs2)[nH]n1 | -9.07% (inactive)
COc1ccc(S(=O)(=O)N2C[C@H]3CON(C)[C@H]3C[C@H]2c2cccc(Br)c2)cc1 | 6.82% (inactive)
CN(C)CC(O)COc1ccc(C(C)(C)c2ccc(OCC(O)CN(C)C)cc2)cc1 (centres undefined) | 77.5% (active)

SMILES | inhibition
COc1ccc(OC)c(NC(=O)CN(C)CCOc2ccc(Br)cc2)c1 | 7.53% (inactive)
CNc1cncc(-c2cccc(C(=O)N3CCOCC3)c2)n1 | 2.98% (inactive)
CCN1CCCC1CNC(=O)c1ccc2c(c1)NC(=O)/C(=C\c1ccccc1F)S2 (centres undefined) | 56.9% (active)
CC(=O)Nc1ccc(CNc2nc(NCCN(C)C)nc3cc(-c4ccccc4)sc23)cc1 | 97.3% (active)
CCOC(=O)c1ccc(NC(=O)CNC(=O)c2ccco2)cc1 | 102% (active)
CCCc1nc(NCc2ccc3c(c2)OCO3)c2nnn(Cc3ccccc3Cl)c2n1 | 1.34% (inactive)
Cc1ccc(S(=O)(=O)CCC(=O)OCC(=O)N(C)Cc2ccccc2)cc1 | -2.43% (inactive)
COc1ccc(CCNC(=O)c2ccc(CS(=O)(=O)c3ccc(Br)cc3)o2)cc1OC | 32.6% (inactive)
COc1ccc(-c2cc(C(=O)N(C)CC(=O)Nc3ccccc3Cl)c3ccccc3n2)cc1OC | 43.6% (inactive)
O=c1c([N+](=O)[O-])cccn1Cc1ccc(F)cc1Cl | 56.1% (active)
CCCN(CC(=O)NC(=O)NC1CCCCC1)CC(=O)Nc1cc(Cl)ccc1Cl | 32.9% (inactive)
COc1ccc(-c2ccc(OC(=O)NC3CCS(=O)(=O)C3)cc2)cc1 (centres undefined) | -160% (inactive)
CC1(C(=O)O)CCN1C(=O)/C=C/c1ccccc1 (centres undefined) | -2.65% (inactive)
CC1CN(Cc2ccccc2)C(=S)NC1=O (centres undefined) | -2.37% (inactive)
Cc1sc2ccccc2c1CNC[C@H]1O[C@@H](n2ccc(=O)[nH]c2=O)[C@H](O)[C@@H]1O | -4.81% (inactive)
COC(=O)Cc1cnc(NC(=O)CSc2nc(C(C)C)cc(=O)[nH]2)s1 | 1.1% (inactive)
CCCCNC(=O)C(C)N(CCN(C)C)C(=O)CCCCCN1C(=O)NC(c2ccc(Cl)cc2)C(C(=O)OCc2ccccc2)=C1C (centres undefined) | 91.8% (active)
Cc1ccc2nc(-c3ccco3)c(Cc3cccc(Cl)c3)n2c1 | -203% (inactive)
CCN(CC)CCC(c1cc(OC)c(OC)c(OC)c1)c1c(OC)cc(OC)c2c(-c3ccccc3)cc(=O)oc12 (centres undefined) | 27.4% (inactive)
O=C(Nc1cnn(Cc2ccc(Cl)cc2)c1)C1CCCC1 | -29.5% (inactive)
COc1ccc(C2=NN(C(=O)c3ccccc3C(=O)O)C(c3ccccc3O)C2)cc1 (centres undefined) | -268% (inactive)
Oc1ccc2ccccc2c1N=Nc1nccs1 | 97.5% (active)
COCC(C)n1c(C)cc(C(=O)COc2ccc(C)nc2[N+](=O)[O-])c1C (centres undefined) | 43.5% (inactive)
O=C(CNC(=O)Cc1ccccc1)N=Nc1c(O)[nH]c2ccc(Br)cc12 | -7.31% (inactive)

SMILES | inhibition
O=C(COC(=O)c1ccncc1)c1ccccc1 | 3.29% (inactive)
CC=CCn1c(SCCCc2ccccc2)nc2c1c(=O)[nH]c(=O)n2C | 0.45% (inactive)
OCCN1CCN(c2ncnc3c2ncn3[C@H]2CN(Cc3ccco3)C[C@@H](CO)O2)CC1 | -0.36% (inactive)
COc1ccc(C(=O)n2nc(-c3ccc(Cl)cc3)nc2N)cc1OC | 10.6% (inactive)
Cc1cc(=O)oc2c3c(cc(OCC(=O)NCC(O)c4ccccc4)c12)OC(C)(C)CC3 (centres undefined) | 12.4% (inactive)
CN(C)c1ccc(Nc2c3c4c(cccc4n(C)c2=O)C(=O)c2ccccc2-3)cc1 | 54.9% (active)
CN1CCN(C2Cc3ccc(Cl)cc3Sc3ccc(F)cc32)CC1 (centres undefined) | 76% (active)
CCOC(=O)Nc1ccc2c(c1)N(C(=O)CCCl)c1ccccc1[S@]2=O | 84.1% (active)
CC(=O)N(CN1C(=O)C2CC=CCC2C1=O)c1cccc(Cl)c1 (centres undefined) | 12% (inactive)
Cc1cc(NC(=O)CSc2nc(C(C)C)nc3sc4c(c23)CCC(C)C4)no1 (centres undefined) | -3.65% (inactive)
COc1ccc(C2=NO[C@@H]3C(=O)N(Cc4ccccc4)C(=O)[C@H]23)cc1OC | 21.8% (inactive)
Cc1ccc(C)c(N2CCN(C(=O)CCCn3c(=O)c4cccn4c4cccnc43)CC2)c1 | 34.6% (inactive)
COc1cc(C(=O)NNC(=O)c2ccc(S(=O)(=O)N3CCCCC3)cc2)cc(OC)c1OC | 3.84% (inactive)
CC(C)CCNC(=O)c1[nH]c(C(F)(F)F)nc1-c1ccccc1 | 11.4% (inactive)
CCOC(=O)C1=CC[C@@H](c2ccncc2)N(S(=O)(=O)c2ccc(C)cc2)C1 | 27.8% (inactive)
CCC(=O)c1ccc(OC(=O)/C=C/c2cc(OC)c(OC)c(OC)c2)cc1 | 3.36% (inactive)
CC(=O)c1nn(-c2ccccc2)c(=Nc2ccccc2)cc1C | 1.9% (inactive)
Cc1csc(NC(=O)CSc2nc(=O)n(CCCN(C)C)c3c2CCC3)n1 | 4.74% (inactive)
CC(=O)c1cc(CN2CCC(C(=O)Nc3cccc(-c4cscn4)c3)CC2)cs1 | 2.3% (inactive)
CC1CCN(c2nc3c(c(=O)[nH]c(=O)n3C)n2CCCc2ccccc2)CC1 | -2.12% (inactive)
CCNC(=O)C1CCCN(C(=O)c2cc(F)ccc2C)CC1 (centres undefined) | 2.54% (inactive)
Cc1ccc(-c2ccc(=O)n(CC(=O)NCCCN3CCCCC3)n2)cc1 | 5% (inactive)
CC1(C(=O)NS(=O)(=O)c2ccc(Cl)cc2)CCN1C(=O)CC1CCCC1 (centres undefined) | 8.85% (inactive)
CCN(CC)c1ncnc2c1ncn2[C@H]1CN(Cc2cccs2)C[C@@H](CO)O1 | 5.39% (inactive)

SMILES | inhibition
Cc1ccc(-c2cn3cc(C)ccc3n2)cc1 | 88.8% (active)
Cc1cccc(CS(=O)(=O)c2ncc(Cl)c(C(=O)Nc3ccc(F)cc3)n2)c1 | 108% (active)
NC(c1csc(NC(=O)Nc2ccccc2Oc2ccccc2)n1)c1ccccc1Cl (centres undefined) | 58.1% (active)
CCOc1ccc(N(CC(=O)NCC2CCCO2)S(=O)(=O)c2ccc(C)cc2)cc1 (centres undefined) | 14.4% (inactive)
C=CCc1cccc2cc(C(=O)N3CCN(C(=O)OCC)CC3)c(=O)oc12 | 22.4% (inactive)
Cc1cc(C)nc(SC(C)C(=O)N/N=C/c2cccs2)n1 (centres undefined) | 2.36% (inactive)
CC(NC(=S)Nc1ccccc1)C(c1cccs1)N1CCOCC1 (centres undefined) | 14.7% (inactive)
CC(C)(C)c1ccc(Oc2ccc(N)cc2)cc1 | 76.7% (active)
Nc1nc2c(ncn2[C@@H]2O[C@H](CNS(=O)(=O)N3CCc4ccccc4C3)[C@@H](O)[C@H]2O)c(=O)[nH]1 | 5.67% (inactive)
O=C(Nc1cccc(-c2cscn2)c1)C1CCN(Cc2ccsc2)CC1 | 5.06% (inactive)
NC(N)=Nc1nc(-c2ccccc2)c2cc(Cl)ccc2n1 | 108% (active)
CCc1nc2c(OCc3ccc(C(F)(F)F)cc3)cccn2c1N(C)C(=O)CC(C)C | 15.7% (inactive)
CC(C)(C)CC(=O)Nc1nc(C(N)Cc2ccc(C(F)(F)F)cc2)cs1 (centres undefined) | 102% (active)
CC(C)(C)Cc1c(C2CCCCC2)nc2ccc(Br)cn12 | 16% (inactive)
CC(=O)C12CC(C)=C(C)CC1CC1C3CCC4=CC(=O)CCC4(C)C3CCC12C (centres undefined) | 14% (inactive)
Cc1ccc(-c2nc3ccc(Cl)cn3c2Cc2ccccc2)cc1 | -130% (inactive)
O=C(CNC(=O)OCc1ccccc1)Oc1cc2oc(=O)cc(-c3ccccc3)c2cc1Cl | 11.5% (inactive)
O=C(N/N=C\c1ccc(Br)cc1)c1ccc(Cn2cccn2)o1 | -62.6% (inactive)
CN(CC1CCCO1)S(=O)(=O)c1ccc(C(=O)Nc2ccc(F)cc2)cc1 (centres undefined) | 21.5% (inactive)
CCOc1ccc2nc(Cl)c(C3CC(c4ccccc4)=NN3C(=O)c3cccs3)cc2c1 (centres undefined) | 55.1% (active)
COc1ccc(-c2cc(C(=O)n3cnc4ccccc43)c3ccccc3n2)cc1 | -64% (inactive)
CN1CCC[C@@H]1CCO[C@](C)(c1ccccc1)c1ccc(Cl)cc1 | 14.3% (inactive)
